Results published in publication PMC7862700, “An all-to-all approach to the identification of sequence-specific readers for epigenetic DNA modifications on cytosine”.

Experiments:
Experiment in all cases: DAPPL (digital affinity profiling via proximity ligation, sequencing); 10 mM Tris-HCl pH 7.5, 50 mM NaCl, 1 mM DTT, 4% glycerol, room temperature, 30 min; GST-TFs on glutathione beads, 16-mer random dsDNA library, 0.1% formaldehyde crosslink after washing; high values mean tight binding
[1] = target: T1, FLI1 (Homo sapiens, UniProt Q01543 1-452); settings: protein: recombinant; tags: N-terminal GST; dsDNA, one strand shown
T1 sequence: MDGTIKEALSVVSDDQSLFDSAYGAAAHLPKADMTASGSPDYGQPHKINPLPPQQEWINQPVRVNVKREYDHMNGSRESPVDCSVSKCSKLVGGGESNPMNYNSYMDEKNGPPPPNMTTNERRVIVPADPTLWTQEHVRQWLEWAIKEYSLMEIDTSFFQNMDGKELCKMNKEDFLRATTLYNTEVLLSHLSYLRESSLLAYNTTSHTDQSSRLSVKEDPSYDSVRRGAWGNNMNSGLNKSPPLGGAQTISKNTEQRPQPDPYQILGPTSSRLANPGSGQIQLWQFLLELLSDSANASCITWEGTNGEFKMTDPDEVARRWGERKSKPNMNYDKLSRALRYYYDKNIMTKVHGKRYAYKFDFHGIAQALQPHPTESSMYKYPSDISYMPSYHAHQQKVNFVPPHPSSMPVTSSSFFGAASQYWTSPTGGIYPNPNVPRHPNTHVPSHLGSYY
In short: (§1)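 Pools were built from human transcription factors expressed in yeast as GST fusions, captured on glutathione beads and DNA-barcoded, along with a tag-only sample. Incubation with 200 nmole of a 16-mer random double-stranded DNA library lasted 30 min at room temperature in Tris/NaCl/DTT/glycerol buffer, and was followed by washing, 0.1% formaldehyde crosslinking, proximity ligation, PCR amplification and Illumina NextSeq500 sequencing. Binding signal is the quotient of each hexamer's read frequency for a factor and its frequency for the tag-only sample.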

[2] = target: T2, ELK1 (Homo sapiens, UniProt P19419 1-428); settings: protein: recombinant; tags: N-terminal GST; dsDNA, one strand shown
T2 sequence: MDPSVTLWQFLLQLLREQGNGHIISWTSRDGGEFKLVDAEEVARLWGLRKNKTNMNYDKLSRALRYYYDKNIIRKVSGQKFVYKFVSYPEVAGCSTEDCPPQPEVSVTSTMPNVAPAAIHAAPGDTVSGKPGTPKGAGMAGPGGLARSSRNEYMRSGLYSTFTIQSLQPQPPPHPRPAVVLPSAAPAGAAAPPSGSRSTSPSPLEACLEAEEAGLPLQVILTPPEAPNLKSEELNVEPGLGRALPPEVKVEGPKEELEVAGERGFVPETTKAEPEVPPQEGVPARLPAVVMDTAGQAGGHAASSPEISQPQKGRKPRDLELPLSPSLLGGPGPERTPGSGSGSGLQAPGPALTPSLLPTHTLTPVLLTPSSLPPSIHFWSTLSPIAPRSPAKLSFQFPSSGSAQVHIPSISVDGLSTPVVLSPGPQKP
In short: as §1

[3] = target: T3, GABPA (Homo sapiens, UniProt Q06546 1-454); settings: protein: recombinant; tags: N-terminal GST; dsDNA, one strand shown
T3 sequence: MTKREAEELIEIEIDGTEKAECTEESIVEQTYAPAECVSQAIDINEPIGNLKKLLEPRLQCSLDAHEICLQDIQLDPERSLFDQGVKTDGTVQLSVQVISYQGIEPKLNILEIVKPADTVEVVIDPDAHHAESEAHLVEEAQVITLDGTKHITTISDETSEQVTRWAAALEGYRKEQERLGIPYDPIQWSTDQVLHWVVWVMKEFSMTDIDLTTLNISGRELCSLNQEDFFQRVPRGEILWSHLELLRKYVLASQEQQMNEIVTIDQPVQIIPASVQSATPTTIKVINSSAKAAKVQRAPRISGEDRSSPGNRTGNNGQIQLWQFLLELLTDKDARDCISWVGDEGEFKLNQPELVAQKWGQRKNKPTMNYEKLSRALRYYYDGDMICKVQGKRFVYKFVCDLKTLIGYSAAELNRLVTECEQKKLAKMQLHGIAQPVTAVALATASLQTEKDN
In short: as §1

[4] = target: T4, ERG (Homo sapiens, UniProt P11308 1-479); settings: protein: recombinant; tags: N-terminal GST; dsDNA, one strand shown
T4 sequence: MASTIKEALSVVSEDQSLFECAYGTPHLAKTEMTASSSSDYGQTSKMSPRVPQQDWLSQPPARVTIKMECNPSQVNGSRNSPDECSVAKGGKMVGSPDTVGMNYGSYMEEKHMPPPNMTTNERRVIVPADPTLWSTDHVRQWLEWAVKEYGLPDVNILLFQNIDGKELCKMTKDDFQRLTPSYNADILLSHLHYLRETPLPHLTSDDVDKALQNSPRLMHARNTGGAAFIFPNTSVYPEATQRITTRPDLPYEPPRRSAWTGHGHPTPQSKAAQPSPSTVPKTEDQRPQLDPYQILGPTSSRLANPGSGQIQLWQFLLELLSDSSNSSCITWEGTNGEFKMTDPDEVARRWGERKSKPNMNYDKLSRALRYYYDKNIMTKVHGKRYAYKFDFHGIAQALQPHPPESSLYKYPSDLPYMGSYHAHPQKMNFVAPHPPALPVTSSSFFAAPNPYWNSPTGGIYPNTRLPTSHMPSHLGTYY
In short: as §1

[5] = target: ELF1 (Homo sapiens, UniProt P32519 1-619); settings: protein: recombinant; tags: N-terminal GST; dsDNA, one strand shown
In short: as §1

[6] = target: T5, EHF (Homo sapiens, UniProt Q9NZC4 1-300); settings: protein: recombinant; tags: N-terminal GST; dsDNA, one strand shown
T5 sequence: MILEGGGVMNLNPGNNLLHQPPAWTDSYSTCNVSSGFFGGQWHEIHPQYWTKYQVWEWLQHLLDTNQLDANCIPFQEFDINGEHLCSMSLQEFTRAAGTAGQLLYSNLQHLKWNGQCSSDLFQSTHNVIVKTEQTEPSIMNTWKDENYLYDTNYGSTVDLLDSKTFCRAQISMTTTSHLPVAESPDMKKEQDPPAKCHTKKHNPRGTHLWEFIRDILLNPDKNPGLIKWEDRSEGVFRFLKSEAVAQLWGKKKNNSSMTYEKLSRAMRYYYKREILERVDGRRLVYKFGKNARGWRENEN
In short: as §1

[7] = target: SPI1 (Homo sapiens, UniProt P17947 1-270); settings: protein: recombinant; tags: N-terminal GST; dsDNA, one strand shown
In short: as §1

[8] = target: SPIB (Homo sapiens, UniProt Q01892 1-262); settings: protein: recombinant; tags: N-terminal GST; dsDNA, one strand shown
In short: as §1

[9] = target: T6, ELK3 (Homo sapiens, UniProt P41970 1-407); settings: protein: recombinant; tags: N-terminal GST; dsDNA, one strand shown
T6 sequence: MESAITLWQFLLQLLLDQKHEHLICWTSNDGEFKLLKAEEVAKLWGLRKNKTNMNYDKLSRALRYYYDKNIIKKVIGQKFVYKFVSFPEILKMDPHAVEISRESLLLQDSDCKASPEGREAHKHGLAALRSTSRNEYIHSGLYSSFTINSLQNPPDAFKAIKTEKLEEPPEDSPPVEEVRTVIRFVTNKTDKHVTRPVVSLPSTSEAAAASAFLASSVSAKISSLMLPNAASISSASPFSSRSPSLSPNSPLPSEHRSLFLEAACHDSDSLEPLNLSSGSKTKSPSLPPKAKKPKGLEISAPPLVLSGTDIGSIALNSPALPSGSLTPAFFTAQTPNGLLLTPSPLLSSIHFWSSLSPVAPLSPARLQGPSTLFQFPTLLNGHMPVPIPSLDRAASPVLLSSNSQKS
In short: as §1

[10] = target: T7, FEV (Homo sapiens, UniProt Q99581 1-238); settings: protein: recombinant; tags: N-terminal GST; dsDNA, one strand shown
T7 sequence: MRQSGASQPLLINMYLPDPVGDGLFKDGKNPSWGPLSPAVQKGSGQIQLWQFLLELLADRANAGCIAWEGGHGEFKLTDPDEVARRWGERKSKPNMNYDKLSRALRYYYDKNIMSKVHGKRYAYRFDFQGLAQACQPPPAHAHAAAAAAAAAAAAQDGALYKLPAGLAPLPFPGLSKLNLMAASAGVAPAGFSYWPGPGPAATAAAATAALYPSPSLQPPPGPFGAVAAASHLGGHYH
In short: as §1

[11] = target: ETV5 (Homo sapiens, UniProt P41161 1-510); settings: protein: recombinant; tags: N-terminal GST; dsDNA, one strand shown
In short: as §1

[12] = target: HSF1 (Homo sapiens, UniProt Q00613 1-529); settings: protein: recombinant; tags: N-terminal GST; chain copies: 3; dsDNA, one strand shown
In short: as §1

[13] = target: T8, SPIC (Homo sapiens, UniProt Q8N5J4 1-248); settings: protein: recombinant; tags: N-terminal GST; dsDNA, one strand shown
T8 sequence: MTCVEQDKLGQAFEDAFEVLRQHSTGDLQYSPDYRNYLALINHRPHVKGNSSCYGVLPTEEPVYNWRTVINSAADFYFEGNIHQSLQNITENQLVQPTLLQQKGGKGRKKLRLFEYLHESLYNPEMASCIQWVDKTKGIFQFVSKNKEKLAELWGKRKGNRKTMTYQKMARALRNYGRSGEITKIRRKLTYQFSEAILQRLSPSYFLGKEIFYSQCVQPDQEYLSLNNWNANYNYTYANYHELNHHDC
In short: as §1

[14] = target: ELF4 (Homo sapiens, UniProt Q99607 1-663); settings: protein: recombinant; tags: N-terminal GST; dsDNA, one strand shown
In short: as §1

[15] = target: T9, ELK4 (Homo sapiens, UniProt P28324-2 1-405); settings: protein: recombinant; tags: N-terminal GST; dsDNA, one strand shown
T9 sequence: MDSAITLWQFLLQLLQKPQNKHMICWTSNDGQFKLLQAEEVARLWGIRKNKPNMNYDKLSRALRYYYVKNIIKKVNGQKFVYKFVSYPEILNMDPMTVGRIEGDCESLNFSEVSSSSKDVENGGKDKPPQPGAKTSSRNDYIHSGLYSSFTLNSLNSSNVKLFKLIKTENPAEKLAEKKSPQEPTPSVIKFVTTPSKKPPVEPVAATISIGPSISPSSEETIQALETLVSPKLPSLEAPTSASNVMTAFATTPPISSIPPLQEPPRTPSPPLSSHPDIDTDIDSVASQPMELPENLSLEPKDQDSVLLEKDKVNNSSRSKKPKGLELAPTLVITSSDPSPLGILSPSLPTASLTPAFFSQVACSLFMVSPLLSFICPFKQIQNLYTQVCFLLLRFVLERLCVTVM
In short: as §1

[16] = target: T10, ETV2 (Homo sapiens, UniProt O00321 1-342); settings: protein: recombinant; tags: N-terminal GST; dsDNA, one strand shown
T10 sequence: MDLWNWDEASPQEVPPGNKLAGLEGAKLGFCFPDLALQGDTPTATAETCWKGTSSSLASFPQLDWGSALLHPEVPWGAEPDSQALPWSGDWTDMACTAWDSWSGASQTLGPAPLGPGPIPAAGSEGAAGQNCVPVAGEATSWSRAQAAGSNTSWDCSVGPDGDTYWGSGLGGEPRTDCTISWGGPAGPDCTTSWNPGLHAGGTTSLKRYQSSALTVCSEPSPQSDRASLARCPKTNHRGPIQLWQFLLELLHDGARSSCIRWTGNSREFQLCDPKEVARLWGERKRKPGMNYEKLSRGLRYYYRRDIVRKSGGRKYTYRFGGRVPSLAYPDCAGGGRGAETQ
In short: as §1

[17] = target: T11, ELF3 (Homo sapiens, UniProt P78545 1-371); settings: protein: recombinant; tags: N-terminal GST; dsDNA, one strand shown
T11 sequence: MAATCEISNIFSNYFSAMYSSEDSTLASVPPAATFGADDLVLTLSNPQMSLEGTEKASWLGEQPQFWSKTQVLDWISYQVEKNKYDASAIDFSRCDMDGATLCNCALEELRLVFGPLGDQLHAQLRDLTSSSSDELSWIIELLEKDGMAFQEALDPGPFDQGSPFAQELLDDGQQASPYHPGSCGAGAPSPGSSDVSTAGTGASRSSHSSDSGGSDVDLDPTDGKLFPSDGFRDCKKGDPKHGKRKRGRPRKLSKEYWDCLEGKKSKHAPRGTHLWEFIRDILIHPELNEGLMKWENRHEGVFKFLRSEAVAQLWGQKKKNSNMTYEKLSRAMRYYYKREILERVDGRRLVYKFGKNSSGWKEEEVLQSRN
In short: as §1

[18] = target: CRX (Homo sapiens, UniProt O43186 1-299); settings: protein: recombinant; tags: N-terminal GST; dsDNA, one strand shown
In short: as §1

[19] = target: ETV1 (Homo sapiens, UniProt P50549 1-477); settings: protein: recombinant; tags: N-terminal GST; dsDNA, one strand shown
In short: as §1

Sequence of CRX (O43186 whole entry): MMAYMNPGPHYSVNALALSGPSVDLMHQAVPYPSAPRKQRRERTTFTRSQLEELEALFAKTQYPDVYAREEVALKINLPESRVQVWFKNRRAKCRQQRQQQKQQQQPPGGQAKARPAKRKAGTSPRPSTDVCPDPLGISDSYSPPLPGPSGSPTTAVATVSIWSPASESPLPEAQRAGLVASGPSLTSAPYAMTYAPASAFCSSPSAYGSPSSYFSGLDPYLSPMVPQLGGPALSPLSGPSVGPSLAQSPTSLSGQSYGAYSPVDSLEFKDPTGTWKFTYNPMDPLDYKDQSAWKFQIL
Sequence of SPIB (Q01892 whole entry): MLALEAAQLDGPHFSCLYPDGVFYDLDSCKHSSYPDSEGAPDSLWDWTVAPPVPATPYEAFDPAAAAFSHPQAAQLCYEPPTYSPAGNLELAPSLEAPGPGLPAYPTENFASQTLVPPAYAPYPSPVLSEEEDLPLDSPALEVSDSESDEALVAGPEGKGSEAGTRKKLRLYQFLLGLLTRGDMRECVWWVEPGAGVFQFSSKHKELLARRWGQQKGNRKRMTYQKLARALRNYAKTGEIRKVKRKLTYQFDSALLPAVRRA
Sequence of ETV5 (P41161 whole entry): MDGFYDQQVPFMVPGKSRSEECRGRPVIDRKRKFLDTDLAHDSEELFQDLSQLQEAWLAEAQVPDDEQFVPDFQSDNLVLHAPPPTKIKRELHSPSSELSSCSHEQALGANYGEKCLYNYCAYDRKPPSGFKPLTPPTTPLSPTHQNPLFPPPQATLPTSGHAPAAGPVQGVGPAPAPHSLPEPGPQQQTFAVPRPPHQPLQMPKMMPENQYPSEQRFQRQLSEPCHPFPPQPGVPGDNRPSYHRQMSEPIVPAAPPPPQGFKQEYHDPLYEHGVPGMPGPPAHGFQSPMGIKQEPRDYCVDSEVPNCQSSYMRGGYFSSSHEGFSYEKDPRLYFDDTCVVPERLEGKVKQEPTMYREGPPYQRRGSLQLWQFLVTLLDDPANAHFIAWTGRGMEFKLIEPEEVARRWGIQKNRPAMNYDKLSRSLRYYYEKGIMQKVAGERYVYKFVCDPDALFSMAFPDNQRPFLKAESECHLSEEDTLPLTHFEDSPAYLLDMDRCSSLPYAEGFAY
Sequence of HSF1 (Q00613 whole entry): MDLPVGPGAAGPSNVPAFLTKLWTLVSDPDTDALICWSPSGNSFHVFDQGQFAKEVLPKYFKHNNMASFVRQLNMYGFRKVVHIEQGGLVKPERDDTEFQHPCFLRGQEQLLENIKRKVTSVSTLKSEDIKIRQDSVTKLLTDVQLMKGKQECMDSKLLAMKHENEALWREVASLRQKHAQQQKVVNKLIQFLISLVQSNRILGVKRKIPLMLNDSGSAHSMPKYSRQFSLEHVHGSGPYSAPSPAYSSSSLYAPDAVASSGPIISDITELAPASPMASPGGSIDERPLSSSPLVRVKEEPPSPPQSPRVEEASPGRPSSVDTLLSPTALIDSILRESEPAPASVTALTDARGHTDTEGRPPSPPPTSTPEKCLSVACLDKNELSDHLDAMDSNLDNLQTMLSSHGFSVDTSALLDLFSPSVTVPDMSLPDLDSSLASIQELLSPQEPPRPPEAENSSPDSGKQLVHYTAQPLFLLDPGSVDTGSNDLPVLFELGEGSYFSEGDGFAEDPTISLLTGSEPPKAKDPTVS
Sequence of ETV1 (P50549 whole entry): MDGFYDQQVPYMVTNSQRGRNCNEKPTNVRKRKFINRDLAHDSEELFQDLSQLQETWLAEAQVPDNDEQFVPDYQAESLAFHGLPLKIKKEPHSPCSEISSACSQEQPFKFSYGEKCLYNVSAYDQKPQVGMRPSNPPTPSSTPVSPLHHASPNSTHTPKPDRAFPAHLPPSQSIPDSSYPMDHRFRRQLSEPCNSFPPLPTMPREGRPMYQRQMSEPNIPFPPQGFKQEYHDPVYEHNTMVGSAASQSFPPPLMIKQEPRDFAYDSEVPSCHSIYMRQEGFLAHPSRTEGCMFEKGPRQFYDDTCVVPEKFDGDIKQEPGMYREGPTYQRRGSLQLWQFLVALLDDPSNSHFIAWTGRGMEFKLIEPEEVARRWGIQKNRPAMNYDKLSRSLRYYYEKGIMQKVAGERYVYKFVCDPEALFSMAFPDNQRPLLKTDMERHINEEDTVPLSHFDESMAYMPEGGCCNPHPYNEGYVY
Sequence of ELF1 (P32519 whole entry): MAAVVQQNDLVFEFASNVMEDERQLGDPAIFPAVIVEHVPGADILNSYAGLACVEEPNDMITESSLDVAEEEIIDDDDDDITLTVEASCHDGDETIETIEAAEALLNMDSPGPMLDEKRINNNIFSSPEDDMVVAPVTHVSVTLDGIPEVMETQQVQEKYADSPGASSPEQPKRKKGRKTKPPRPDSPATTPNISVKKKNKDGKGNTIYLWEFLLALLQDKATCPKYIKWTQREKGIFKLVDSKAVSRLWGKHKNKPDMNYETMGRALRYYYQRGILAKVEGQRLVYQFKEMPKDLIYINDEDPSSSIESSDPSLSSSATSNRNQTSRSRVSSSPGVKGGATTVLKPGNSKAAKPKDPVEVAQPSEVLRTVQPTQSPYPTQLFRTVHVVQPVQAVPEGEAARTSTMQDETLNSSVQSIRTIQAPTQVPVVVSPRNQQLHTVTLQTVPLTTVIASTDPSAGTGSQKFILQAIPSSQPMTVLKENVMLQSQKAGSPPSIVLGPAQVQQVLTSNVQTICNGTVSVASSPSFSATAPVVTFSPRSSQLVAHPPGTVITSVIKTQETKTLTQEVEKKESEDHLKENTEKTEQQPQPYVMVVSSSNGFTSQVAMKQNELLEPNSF
Sequence of ELF4 (Q99607 whole entry): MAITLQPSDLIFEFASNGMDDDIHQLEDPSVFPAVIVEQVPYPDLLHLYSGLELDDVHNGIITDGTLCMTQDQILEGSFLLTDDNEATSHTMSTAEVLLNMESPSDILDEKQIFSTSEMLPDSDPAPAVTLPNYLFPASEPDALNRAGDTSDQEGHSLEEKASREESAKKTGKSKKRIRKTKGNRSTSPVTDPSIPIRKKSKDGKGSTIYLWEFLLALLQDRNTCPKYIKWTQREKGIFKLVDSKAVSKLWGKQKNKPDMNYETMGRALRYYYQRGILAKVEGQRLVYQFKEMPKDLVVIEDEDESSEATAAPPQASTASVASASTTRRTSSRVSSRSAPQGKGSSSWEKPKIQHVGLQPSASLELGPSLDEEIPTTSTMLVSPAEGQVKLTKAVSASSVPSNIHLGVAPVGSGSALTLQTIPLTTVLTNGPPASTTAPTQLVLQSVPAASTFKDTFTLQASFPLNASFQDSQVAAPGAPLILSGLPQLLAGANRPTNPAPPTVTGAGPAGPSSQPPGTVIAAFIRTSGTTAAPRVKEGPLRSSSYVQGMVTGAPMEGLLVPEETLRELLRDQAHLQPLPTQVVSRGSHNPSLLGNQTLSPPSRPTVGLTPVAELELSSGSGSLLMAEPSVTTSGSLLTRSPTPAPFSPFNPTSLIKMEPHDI

Sequence: ATTTTC
- binding signal [1]: 1.47 fold enrichment (6-mer frequency, TF over GST control)
- binding signal [2]: 1.35 fold enrichment (6-mer frequency, TF over GST control)
- binding signal [3]: 1.46 fold enrichment (6-mer frequency, TF over GST control)
- binding signal [4]: 1.46 fold enrichment (6-mer frequency, TF over GST control)
- binding signal [5]: 1.31 fold enrichment (6-mer frequency, TF over GST control)
- binding signal [6]: 1.49 fold enrichment (6-mer frequency, TF over GST control)
- binding signal [7]: 1.56 fold enrichment (6-mer frequency, TF over GST control)
- binding signal [8]: 1.41 fold enrichment (6-mer frequency, TF over GST control)
- binding signal [9]: 1.31 fold enrichment (6-mer frequency, TF over GST control)
- binding signal [10]: 1.35 fold enrichment (6-mer frequency, TF over GST control)
- binding signal [11]: 1.44 fold enrichment (6-mer frequency, TF over GST control)
- binding signal [12]: 2.04 fold enrichment (6-mer frequency, TF over GST control)
- binding signal [13]: 1.44 fold enrichment (6-mer frequency, TF over GST control)
- binding signal [14]: 1.64 fold enrichment (6-mer frequency, TF over GST control)
- binding signal [15]: 1.5 fold enrichment (6-mer frequency, TF over GST control)
- binding signal [16]: 1.63 fold enrichment (6-mer frequency, TF over GST control)
- binding signal [17]: 1.48 fold enrichment (6-mer frequency, TF over GST control)
- binding signal [18]: 1.67 fold enrichment (6-mer frequency, TF over GST control)
- binding signal [19]: 1.4 fold enrichment (6-mer frequency, TF over GST control)
